# MbtI inh = MbtI salicylate synthase inhibition; P9WFX0; purified MbtI enzyme, fluorescence intensity read-out; inhibition, % (test concentration not listed); hit rate 0.89% among 100,000; AID 493033; in the data active = inhibition mostly above about 56%, no sharp cut-off; inactive = mostly below about 77%
# Target sequence (P9WFX0 whole entry, looked up): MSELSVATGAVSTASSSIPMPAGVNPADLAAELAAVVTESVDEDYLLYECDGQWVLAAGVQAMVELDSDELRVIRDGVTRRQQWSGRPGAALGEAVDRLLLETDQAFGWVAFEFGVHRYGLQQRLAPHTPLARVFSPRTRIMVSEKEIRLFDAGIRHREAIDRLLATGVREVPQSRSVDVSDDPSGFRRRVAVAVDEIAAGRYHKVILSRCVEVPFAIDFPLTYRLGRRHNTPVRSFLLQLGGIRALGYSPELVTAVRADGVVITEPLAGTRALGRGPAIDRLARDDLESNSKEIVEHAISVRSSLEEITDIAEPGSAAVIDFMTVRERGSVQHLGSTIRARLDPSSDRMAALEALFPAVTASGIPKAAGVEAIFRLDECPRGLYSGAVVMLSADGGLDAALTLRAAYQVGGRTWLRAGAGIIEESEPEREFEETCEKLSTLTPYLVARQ
# MenB inh = Mtb MenB enzyme inhibition | P9WNP5 | MenB enzyme assay, absorbance read-out | inhibition, % (no concentration beside the values) | hit rate 0.43% among 100,000; in the data active = inhibition above about 21%, passing the limit was not always enough
# PV pol inh = inhibitors of poliovirus RNA polymerase binding and polymerization | P03300 | poliovirus polymerase elongation, fluorescence polarization; hits give low values | % elongation, % (compound at 16.7 µg/mL) | hit rate 0.66% among 150,000; in the data active = % elongation below about 90%
# AID504770 = growth inhibitors of E. coli YBA685 in a screen for V. cholerae RctB (chromosome II replication) inhibitors. E. coli YBA685 rctB-dependent plasmid, OD600 growth, 3 h; hits give low values. z-score (test concentration not listed). hit rate 0.27% among 130,000. AID 504770; in the data active = z-score below about -2, passing the limit was not always enough
# A number is an active result; - = inactive; . = no result shown; ! = not active in a repeat. Sampled rows, rich in hits. Any-hit rate of the full collection: about 1.4%.
SMILES,MbtI inh,MenB inh,PV pol inh,AID504770
CSc1ccc(-c2nc3ccccc3c(=O)[nH]2)cc1,-,-,-,-
c1ccc(CNCCc2c[nH]c3ccccc23)cc1,-,.,.,-
O=C(Nc1ncn[nH]1)/C(=C/c1ccc(Cl)cc1)c1ccc(F)cc1,-,.,-,-
S=c1[nH]c2ccccc2n1CCc1ccccc1,81,-,67,-
CN1C(=O)/C(=C/c2cn(CC(=O)N3CCCC3)c3ccccc23)C(=O)NC1=S,-,-,-,-
O=C(CC1(c2ccc(Cl)cc2)C(=O)c2ccccc2C1=O)N1CCOCC1,-,-,-,-
O=C(NCc1ccsc1)c1ccc(N2CCOCC2)nc1,.,.,.,-
NC(=S)c1ccccn1,-,-,20.0,-
COc1cccc(-c2csc(-c3c(N)c(C(=O)c4ccc5c(c4)OCO5)n4ccccc34)n2)c1,.,.,76.0,.
O=C(/C=C/c1ccco1)C1C(=O)c2ccccc2C1=O,69,-,-,-
Cc1ccccc1Cn1c(=O)n(Cc2ccco2)c(=O)c2ccc(C(=O)NCCc3ccccc3)cc21,-,-,-,-
CN(C)CCNC(=O)c1ccc(Br)s1,-,-,89.0,-
CC(C)NS(=O)(=O)c1ccc(N=Cc2c(O)n(C)c(=O)n(C)c2=O)cc1,-,-,-,-3.7
N#Cc1ccc(-c2cccnc2)n(CC(=O)N2CCOCC2)c1=O,-,42,-,-
CC(C)C/C(O)=C/c1nc2cc(Cl)ccc2oc1=O,-,85,-,-
CN1C(=O)Cc2cc(S(=O)(=O)CCC(=O)Nc3cccc(C(F)(F)F)c3)ccc21,.,.,-,.
CCCCN1COc2c(cc(Cl)c3cccnc23)C1,-,-,-,-5.8
COC(=O)c1ccc(C(=O)OC)c(NC(=O)c2cc3nc(-c4ccc(C)cc4)cc(C(F)(F)F)n3n2)c1,.,.,-,.
COc1ccc(/C=C2\SC(=O)NC2=S)cc1OC,64,-,-,-
C/C(=N\NC(N)=O)c1ccc(NC(=O)c2ccc(F)cc2)cc1,-,-,-,-
CCc1ccc(C2CC(c3ccccc3)=NN2C(=O)CCCC(=O)O)cc1 (stereo not given),-,-,-,-
CC[n+]1c(-c2ccccc2)c2cc(N)ccc2c2ccc(N)cc21,-,-,75.0,-
COc1cc(Cc2cnc(N)nc2N)cc(OC)c1OC,-,-,-,-3.1
Cc1ccc(C(=O)Nc2cc(C)cc(C)c2)cc1,-,-,-,-
O=C(NCCCc1nc2ccccc2[nH]1)c1ccccc1,.,.,.,-
SMILES,MbtI inh,MenB inh,PV pol inh,AID504770
Cc1cc(C(=O)O)c2cc(O)ccc2n1,.,-,-,-
O=C(NC1(O)C(=O)c2ccccc2C1=O)c1ccccc1,-,-,67,-
Cc1ccc(-c2csc3ncn(-n4c(C)ccc4C)c(=O)c23)cc1,-,-,-,-
COc1cccc(NC(=O)Nc2cn(C)c(=O)c3ccccc23)c1,-,-,85.0,-
COc1ccccc1-c1nc(-c2cccc(C(F)(F)F)c2)no1,.,.,.,-
NC(=O)CSc1nc2ccccc2s1,82,-,-,-
CC(C)(C)c1cc(C(F)(F)F)nc(SCCNC(=O)c2cnn3cccnc23)n1,-,34,-,-
O=C(Oc1ccccc1C(=S)N1CCOCC1)c1ccccc1,-,-,-,-
NC1=NC(=O)C(C(=O)NC2(C(F)(F)F)Oc3cc(Cl)c(Cl)cc3O2)S1 (stereo not given),92,-,-,-
NC(=S)N/N=C(/C(=O)c1ccccn1)c1ccccn1,90.8,-,74.0,-
Cc1ccc(NC(=O)Sc2ccc(Cl)cc2)cc1,57.0,-,-,-
CCc1ccc(CN2CCC(O)CC2)cc1,-,35.9,-,-
CN(C)c1nc(N)c(C#N)c(CC#N)c1C#N,-,-,80,-
O=C(NCCn1cccc1)c1cccc2ccccc12,53,-,-,-
CC(C)(C)Cc1cc(N)on1,-,-,-,-2
CNC(=O)Oc1c(Br)cc2sc(=O)oc2c1Br,100,-,-,-
COC(=O)c1nn(-c2ccccc2)c(=O)c2c(N)sc(C)c12,76,-,73,-
Clc1ncnc2sc3c(c12)CCC3,88.9,-,-,-
O=C(Cn1nc(Cc2ccncc2)c2ccccc2c1=O)NCCC1=CCCCC1,.,.,.,-2.2
COc1ccc(Cl)cc1NC(=O)c1oc2ccc(S(=O)(=O)N3CCC4(CC3)OCCO4)cc2c1C,-,-,-,-
c1c(SSc2cn3c(n2)CCC3)nc2n1CCC2,93.2,-,-,-
COC(=O)/C(=C/c1ccc2c(c1)OCO2)NC(=O)c1ccco1,-,-,-,-
CCOC(=O)C1CCN(C(=O)Cn2ncc3c(C)n(Cc4ccc(Cl)cc4)c(C)c3c2=O)CC1,-,-,-,-
CCOC(=O)c1sc(NC(=O)c2cc(C(C)C)on2)c(C(=O)OCC)c1C,-,-,-,-
Cc1ccc(C(=O)NC2(O)C(=O)c3ccccc3C2=O)cn1,.,.,.,-
SMILES,MbtI inh,MenB inh,PV pol inh,AID504770
Cc1oc(C(C)(C)C)cc1-c1cc(N)n(C)n1,.,.,.,-
O=C(c1cccs1)N1CCN(C/C=C/c2ccccc2)CC1,-,43,-,-
O=C(SC1=NCCc2ccccc21)c1ccccc1,-,-,-,-
Cc1cc(C)c2[nH]c(O)c(N=NC(=S)NCC3CCCO3)c2c1 (stereo not given),-,-,-,-
O=C1CC(C(=O)O)C2(CCCCC2)O1 (stereo not given),-,.,.,-
CN1/C(=C\C=N\NC(=O)C2COc3ccccc3O2)C(C)(C)c2ccccc21 (stereo not given),-,-,-,-
O=C(NC1CCCC1)C1c2ccccc2Oc2ccccc21,.,-,-,-
O=C(Nc1ccc(Cl)cc1)c1cn(-c2ccccc2)nc1-c1cccnc1,-,.,-,-
Cc1ccc(S(=O)(=O)N(C)c2nc3ccccc3nc2SCC#N)cc1,97.8,-,-,-
CN(C)C(=S)c1nc2ccccc2s1,-,-,-,-
Cc1c(CCC(=O)NCc2ccccc2)c(=O)oc2cc(O)ccc12,-,-,-,-
CC(C)C(=O)Nc1cccc(-c2nc3ccccc3c(=O)o2)c1,-,-,-,-3.5
c1ccc(-c2cccc(-c3ccccn3)n2)nc1,-,.,-,-
Cc1ccc(Cl)cc1NC(=O)C1=NCCN1,-,-,73,-
CC(C)NC(=O)c1ccc(-c2ccc(F)cc2)o1,-,30,-,-
CCc1ccccc1NC(=O)CCC(=O)O,-,32.0,-,-
COC(=O)c1cc2c(ccn2-c2ccc(F)cc2)n1CC(=O)c1ccc(OC)cc1,-,-,-,-
CC(C)NC(=O)CSc1nc2ccccc2s1,-,-,-,-
COCc1c(C(=O)NCc2ccc(OC)cc2)oc2ccccc12,-,-,-,-
C=CCN1C(=O)NC(=O)/C(=C/C=C/c2ccccc2)C1=O,-,-,-,-
Cc1c(N=c2c(=O)c3ccccc3c2=O)c(=O)n(-c2ccccc2)n1C,-,-,63,-
CC(C(=O)C12CC3CC(CC(C3)C1)C2)N(C)C (stereo not given),-,-,-,-
CC1CCCC1OP1(=O)CC=CC1 (stereo not given),-,-,-,-
COc1ccc(-c2cc(C(=O)N3CCN(C)CC3)no2)cc1,-,-,-,-
C=C(C)CNC(=S)Nc1cc(Cl)ccc1Sc1nncn1C,79.2,-,-,-
CC(C)OC(=O)CN1C(=O)C(C)(C)Oc2ccc(C(=O)Nc3ccccc3)cc21,-,25,-,-
Nc1nnc(SCC(O)Cn2c3c(c4ccccc42)CCCC3)s1 (stereo not given),.,25,-,-
S=c1[nH]nc(-c2ccncc2)n1-c1ccc2c(c1)OCO2,62,-,-,-

# Screens deposited in PubChem by ICCB-Longwood Screening Facility, Harvard Medical School.
